Results as given in PubChem BioAssay (NCI).
Compounds without any hit were thinned out: in the full panel of roughly 79,000, 15% have a hit. A number with no mark means an inactive call. The source made the active and inactive calls. No stated cut-off is given here; in the data, active means growth inhibition above about 70%; inactive means the rest.

Assays:
[1] = NCI Yeast Anticancer Drug Screen. Data for the sgs1 strain (AID 173);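 further: 0% = growth of vehicle-only control cultures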; conditions: S. cerevisiae sgs1 mutant, active compounds read high
Procedure, shortened: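 Relative growth inhibition, referenced to vehicle, was determined in a yeast strain with a defined alteration affecting DNA damage repair or cell cycle control after compound exposure.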

[2] = NCI Yeast Anticancer Drug Screen. Data for the rad18 strain (AID 177); conditions: S. cerevisiae rad18 mutant growth inhibition, active compounds read high
Procedure, shortened: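 Screen uses a yeast strain with a defined lesion in DNA damage repair; compound effect is read as loss of growth compared to untreated vehicle cultures.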

[3] = NCI Yeast Anticancer Drug Screen. Data for the wt1 strain (AID 149);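 further: 0% = growth of vehicle-treated wt1 cultures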; conditions: S. cerevisiae wt1 strain (SPY 50644) growth inhibition, active compounds read high
Procedure, shortened: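 Vehicle-normalised growth inhibition; strain wt1; compound exposure.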

[4] = NCI Yeast Anticancer Drug Screen. Data for the rad50EPP+ strain (AID 151);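 further: 0% = growth of vehicle-treated control cultures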; conditions: S. cerevisiae rad50 mutant strain, active compounds read high
Procedure, shortened: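 One strain with a rad50 alteration (rad50EPP+) was compound-treated, its growth then compared to that of vehicle controls.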

[5] = NCI Yeast Anticancer Drug Screen. Data for the mgt1 strain (AID 153); conditions: S. cerevisiae mgt1 mutant growth inhibition, active compounds read high
Procedure, shortened: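 After exposure of the mgt1 yeast mutant to compound, growth was measured and reported as inhibition compared with vehicle controls.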

[6] = NCI Yeast Anticancer Drug Screen. Data for the mec2-1 strain (AID 157); conditions: S. cerevisiae mec2-1 strain, active compounds read high
Procedure, shortened: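 Test agents were screened against the mec2-1 yeast strain, with defined DNA repair or cell cycle alteration. Growth was scored as inhibition against vehicle-only controls.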

[7] = NCI Yeast Anticancer Drug Screen. Data for the rad14 strain (AID 159);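 further: 0% = growth of vehicle-treated control cultures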; conditions: S. cerevisiae rad14 strain growth inhibition, active compounds read high
Procedure, shortened: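 Vehicle-treated cultures served as the baseline for growth inhibition of a DNA repair-mutant yeast strain exposed to each compound.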

[8] = NCI Yeast Anticancer Drug Screen. Data for the sgs1 mgt1 strain (AID 161);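 further: 0% = growth of cultures given vehicle only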; conditions: S. cerevisiae sgs1 mgt1 strain, active compounds read high
Procedure, shortened: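 Read-out: growth inhibition vs vehicle controls. Cells: mutant yeast strain deficient in DNA damage repair.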

[9] = NCI Yeast Anticancer Drug Screen. Data for the CLN2oe strain (AID 163);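 further: 0% = growth of vehicle-only control cultures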; conditions: S. cerevisiae CLN2oe strain, active compounds read high
Procedure, shortened: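 Here, growth inhibition in a cell-cycle-altered yeast strain after compound exposure was quantified against vehicle control growth.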

[10] = NCI Yeast Anticancer Drug Screen. Data for the cln2 rad14 strain (AID 165);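 further: 0% = growth equal to vehicle treated cultures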; conditions: S. cerevisiae cln2 rad14 strain, active compounds read high
Procedure, shortened: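 Growth of compound-exposed yeast (cln2 rad14 genotype) measured and expressed as inhibition relative to vehicle.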

[11] = NCI Yeast Anticancer Drug Screen. Data for the bub3 strain (AID 167); conditions: S. cerevisiae bub3 mutant strain, active compounds read high
Procedure, shortened: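 Inhibition values come from growth of compound-treated mutant yeast normalised to vehicle-treated controls.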

[12] = NCI Yeast Anticancer Drug Screen. Data for the wt2 strain (AID 169);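 further: 0% = growth of vehicle-treated yeast cultures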; conditions: S. cerevisiae wt2 strain growth inhibition, active compounds read high
Procedure, shortened: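 Genetically defined yeast strains from a DNA-repair/cell-cycle panel were used. Compound-exposed yeast growth was measured, and the inhibition was calculated relative to vehicle treatment.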

[13] = NCI Yeast Anticancer Drug Screen. Data for the mlh1 rad18 strain (AID 175); conditions: S. cerevisiae mlh1 rad18 strain growth inhibition, active compounds read high
Procedure, shortened: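 In this whole-cell yeast screen, a strain with altered DNA damage repair is challenged with compound, and its growth is measured against matched vehicle-treated controls.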

[14] = NCI Yeast Anticancer Drug Screen. Data for the rad50 strain (AID 155);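 further: 0% = growth of vehicle-only cultures of the same strain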; conditions: S. cerevisiae rad50 strain growth inhibition, active compounds read high
Procedure, shortened: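 A DNA repair-deficient yeast mutant serves as the test organism; compound-induced growth inhibition is calculated against vehicle-treated cells.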

[15] = NCI Yeast Anticancer Drug Screen. Data for the mlh1 strain (AID 171);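 further: 0% = growth of vehicle-treated control cultures of the same strain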; conditions: S. cerevisiae mlh1 strain growth inhibition, active compounds read high
Procedure, shortened: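 Here the genetically defined yeast mutant is grown with each compound, and the extent to which its growth falls below that of vehicle-exposed cells is reported.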

[16] = at 5.0 µM (retest, dose inferred, filed as 0.5)
[17] = at 50.0 µM (retest, dose inferred, filed as 5.0)

NNc1nnc(-c2ccccc2)nc1Cc1ccccc1
growth inhibition ([1]; at 1.2 µM): -15% | growth inhibition ([1]; at 3.7 µM): -15% | growth inhibition ([1]; at 11.0 µM): -6% | growth inhibition ([1]; at 33.0 µM): 91% (active) | growth inhibition ([1]; at 100.0 µM): 94% (active) | growth inhibition ([2]; at 1.2 µM): -17% | growth inhibition ([2]; at 3.7 µM): -30% | growth inhibition ([2]; at 11.0 µM): -5% | growth inhibition ([2]; at 33.0 µM): 96% (active) | growth inhibition ([2]; at 100.0 µM): 91% (active)

COc1ccc2c(Cc3c4ccccc4cc4ccccc34)cncc2c1O
growth inhibition ([3]; at 1.2 µM): 2% | growth inhibition ([3]; at 3.7 µM): 4% | growth inhibition ([3]; at 11.0 µM): 12% | growth inhibition ([3]; at 33.0 µM): 56% | growth inhibition ([3]; at 100.0 µM): 93% (active) | growth inhibition ([4]; at 1.2 µM): 4% | growth inhibition ([4]; at 3.7 µM): 18% | growth inhibition ([4]; at 11.0 µM): 41% | growth inhibition ([4]; at 33.0 µM): 68% | growth inhibition ([4]; at 100.0 µM): 80% (active) | growth inhibition ([5]; at 1.2 µM): 3% | growth inhibition ([5]; at 3.7 µM): 6% | growth inhibition ([5]; at 11.0 µM): 11% | growth inhibition ([5]; at 33.0 µM): 42% | growth inhibition ([5]; at 100.0 µM): 93% (active) | growth inhibition ([6]; at 1.2 µM): 4% | growth inhibition ([6]; at 3.7 µM): 7% | growth inhibition [6, 16]: 19% | growth inhibition ([6]; at 11.0 µM): 12% | growth inhibition ([6]; at 33.0 µM): 33% | growth inhibition [6, 17]: 97% (active) | growth inhibition ([6]; at 50.0 µM): 91.5% (active) | growth inhibition ([6]; at 100.0 µM): 86% (active) | growth inhibition ([7]; at 1.2 µM): 6% | growth inhibition ([7]; at 3.7 µM): 7% | growth inhibition ([7]; at 11.0 µM): 27% | growth inhibition ([7]; at 33.0 µM): 95% (active) | growth inhibition ([7]; at 100.0 µM): 93% (active) | growth inhibition [8, 16]: 30% | growth inhibition [8, 17]: 95% (active) | growth inhibition ([8]; at 50.0 µM): 92.8% (active) | growth inhibition ([9]; at 1.2 µM): 5% | growth inhibition ([9]; at 3.7 µM): 7% | growth inhibition ([9]; at 11.0 µM): 9% | growth inhibition ([9]; at 33.0 µM): 18% | growth inhibition ([9]; at 100.0 µM): 68% | growth inhibition [10, 16]: -2% | growth inhibition [10, 17]: 96% (active) | growth inhibition ([10]; at 50.0 µM): 80.2% (active) | growth inhibition ([11]; at 1.2 µM): 5% | growth inhibition ([11]; at 3.7 µM): 8% | growth inhibition [11, 16]: 8% | growth inhibition ([11]; at 11.0 µM): 19% | growth inhibition ([11]; at 33.0 µM): 45% | growth inhibition [11, 17]: 97% (active) | growth inhibition ([11]; at 50.0 µM): 87.7% (active) | growth inhibition ([11]; at 100.0 µM): 85% (active) | growth inhibition ([12]; at 1.2 µM): 1% | growth inhibition ([12]; at 3.7 µM): 4% | growth inhibition ([12]; at 11.0 µM): 18% | growth inhibition ([12]; at 33.0 µM): 91% (active) | growth inhibition ([12]; at 100.0 µM): 93% (active) | growth inhibition ([1]; at 1.2 µM): 2% | growth inhibition ([1]; at 3.7 µM): 8% | growth inhibition ([1]; at 11.0 µM): 36% | growth inhibition ([1]; at 33.0 µM): 89% (active) | growth inhibition ([1]; at 100.0 µM): 91% (active) | growth inhibition [13, 16]: 80% (active) | growth inhibition [13, 17]: 97% (active) | growth inhibition ([13]; at 50.0 µM): 95.6% (active) | growth inhibition ([2]; at 1.2 µM): 9% | growth inhibition ([2]; at 3.7 µM): 4% | growth inhibition ([2]; at 11.0 µM): 25% | growth inhibition ([2]; at 33.0 µM): 86% (active) | growth inhibition ([2]; at 100.0 µM): 88% (active)

O=C(c1c(F)c(F)c(F)c(F)c1F)c1c(F)c(F)c(F)c(F)c1F
growth inhibition ([3]; at 1.2 µM): 3% | growth inhibition ([3]; at 3.7 µM): 49% | growth inhibition ([3]; at 11.0 µM): 95% (active) | growth inhibition ([3]; at 33.0 µM): 99% (active) | growth inhibition ([3]; at 100.0 µM): 99% (active) | growth inhibition ([4]; at 1.2 µM): 30% | growth inhibition ([4]; at 3.7 µM): 60% | growth inhibition ([4]; at 11.0 µM): 94% (active) | growth inhibition ([4]; at 33.0 µM): 96% (active) | growth inhibition ([4]; at 100.0 µM): 92% (active) | growth inhibition ([14]; at 1.2 µM): 27% | growth inhibition ([14]; at 3.7 µM): 59% | growth inhibition [14, 16]: 79% (active) | growth inhibition ([14]; at 11.0 µM): 95% (active) | growth inhibition ([14]; at 33.0 µM): 96% (active) | growth inhibition [14, 17]: 97% (active) | growth inhibition ([14]; at 50.0 µM): 84.6% (active) | growth inhibition ([14]; at 100.0 µM): 95% (active) | growth inhibition ([6]; at 1.2 µM): 36% | growth inhibition ([6]; at 3.7 µM): 77% (active) | growth inhibition [6, 16]: 61% | growth inhibition ([6]; at 11.0 µM): 99% (active) | growth inhibition ([6]; at 33.0 µM): 100% (active) | growth inhibition [6, 17]: 99% (active) | growth inhibition ([6]; at 50.0 µM): 87.5% (active) | growth inhibition ([6]; at 100.0 µM): 99% (active) | growth inhibition ([7]; at 1.2 µM): 10% | growth inhibition ([7]; at 3.7 µM): 55% | growth inhibition ([7]; at 11.0 µM): 98% (active) | growth inhibition ([7]; at 33.0 µM): 99% (active) | growth inhibition ([7]; at 100.0 µM): 99% (active) | growth inhibition ([9]; at 1.2 µM): 4% | growth inhibition ([9]; at 3.7 µM): 72% (active) | growth inhibition ([9]; at 11.0 µM): 98% (active) | growth inhibition ([9]; at 33.0 µM): 99% (active) | growth inhibition ([9]; at 100.0 µM): 97% (active) | growth inhibition ([11]; at 1.2 µM): 54% | growth inhibition ([11]; at 3.7 µM): 80% (active) | growth inhibition [11, 16]: 3% | growth inhibition ([11]; at 11.0 µM): 96% (active) | growth inhibition ([11]; at 33.0 µM): 99% (active) | growth inhibition [11, 17]: 80% (active) | growth inhibition ([11]; at 50.0 µM): 88.7% (active) | growth inhibition ([11]; at 100.0 µM): 97% (active) | growth inhibition ([12]; at 1.2 µM): 16% | growth inhibition ([12]; at 3.7 µM): 52% | growth inhibition ([12]; at 11.0 µM): 98% (active) | growth inhibition ([12]; at 33.0 µM): 99% (active) | growth inhibition ([12]; at 100.0 µM): 98% (active) | growth inhibition ([15]; at 1.2 µM): 16% | growth inhibition ([15]; at 3.7 µM): 56% | growth inhibition ([15]; at 11.0 µM): 97% (active) | growth inhibition ([15]; at 33.0 µM): 98% (active) | growth inhibition ([15]; at 100.0 µM): 97% (active) | growth inhibition ([1]; at 1.2 µM): 39% | growth inhibition ([1]; at 3.7 µM): 72% (active) | growth inhibition ([1]; at 11.0 µM): 96% (active) | growth inhibition ([1]; at 33.0 µM): 97% (active) | growth inhibition ([1]; at 100.0 µM): 95% (active) | growth inhibition [13, 16]: 45% | growth inhibition [13, 17]: 88% (active) | growth inhibition ([13]; at 50.0 µM): 67.3% | growth inhibition ([2]; at 1.2 µM): 28% | growth inhibition ([2]; at 3.7 µM): 56% | growth inhibition ([2]; at 11.0 µM): 92% (active) | growth inhibition ([2]; at 33.0 µM): 96% (active) | growth inhibition ([2]; at 100.0 µM): 93% (active)
